Bioassay records deposited in PubChem by The Scripps Research Institute Molecular Screening Center.
M1 ag parental: nonselective activator or artifact in parental CHO-K1 cells; actives 0.48% (n = 360,000); activation, % at 3 µM; Fluo-8 calcium fluorescence; scaled to maximal ATP response, vehicle zero; in the data active = activation above about 15%;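 also: untransfected CHO-K1 host cells lacking M1 receptor as counterscreen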
CHO-K1 Ca antag: M1 antagonist counterscreen hit in parental CHO-K1 cells; ATP-induced calcium, Fluo-8 fluorescence; inhibition, % at 3 µM; actives 0.6% (n = 360,000); AID 602250;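 active = inhibition above a per-plate cutoff, the plate's mean sample inhibition plus 3 SD, cut at about 24% in these data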;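 also: 0% = DMSO plus EC80 ATP and 100% = DMSO alone without ATP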
M1 ag: activates human CHRM1 receptor | CHO-K1 hM1, Fluo-8 calcium fluorescence, agonist mode; 0% DMSO, 100% acetylcholine EC100 | P11229 | activation, % at 3 µM | actives 0.33% (n = 360,000);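 active = activation above the run's mean compound activation plus 3 SD, cut at about 16% in these data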;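 also: peak over basal fluorescence ratio within a 140 s kinetic read after compound addition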
Target sequence (P11229 whole entry, looked up): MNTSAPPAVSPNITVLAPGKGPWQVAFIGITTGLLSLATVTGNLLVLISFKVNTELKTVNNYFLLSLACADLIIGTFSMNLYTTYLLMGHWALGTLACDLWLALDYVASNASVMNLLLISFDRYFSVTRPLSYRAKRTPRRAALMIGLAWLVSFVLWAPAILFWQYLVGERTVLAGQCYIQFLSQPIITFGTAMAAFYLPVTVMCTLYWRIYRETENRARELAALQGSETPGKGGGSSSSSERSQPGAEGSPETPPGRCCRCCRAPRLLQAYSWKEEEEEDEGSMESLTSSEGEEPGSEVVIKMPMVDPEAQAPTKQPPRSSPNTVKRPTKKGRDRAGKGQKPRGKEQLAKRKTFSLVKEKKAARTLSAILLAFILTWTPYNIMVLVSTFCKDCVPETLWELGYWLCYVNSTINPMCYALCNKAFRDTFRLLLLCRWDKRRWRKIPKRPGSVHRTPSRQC
CHO-K1 Ca PAM: M1 PAM counterscreen hit in parental CHO-K1 cells; AID 602247; activation, % at 3 µM; ATP EC20, Fluo-8 calcium fluorescence; 0% at ATP EC20, 100% at ATP max; actives 0.02% (n = 360,000);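 active = activation above the run cutoff, the mean activation of all test compounds plus 3 SD, cut at about 40% in these data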;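 also: peak over basal fluorescence ratio in a 140 s read after ATP addition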
M1 antag: blocks human M1 muscarinic receptor | CHO-K1 hM1, Fluo-8 calcium fluorescence, ACh EC80 antagonist | inhibition, % at 3 µM | actives 1.3% (n = 360,000) | AID 588852;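 active = percent inhibition above its own plate's cutoff, namely the mean of that plate's compound wells plus 3 SD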;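 also: peak over basal fluorescence ratio during 140 s after agonist addition; 0% = ACh EC80 plus DMSO and 100% = DMSO alone without agonist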
M1 PAM: human CHRM1 positive allosteric modulation; P11229; CHO-K1 hM1, Fluo-8 calcium fluorescence, ACh EC20; 0% = ACh EC20, 100% = maximal ACh; activation, % at 3 µM; actives 0.088% (n = 360,000); in the data active = activation above about 19%, passing the limit was not always enough
Active calls of the source: *. Sampled rows, rich in hits. Any-hit rate of the full collection: about 2.3%.

SMILES | M1 ag parental | CHO-K1 Ca antag | M1 ag | CHO-K1 Ca PAM | M1 antag | M1 PAM
Cc1ccc(C(=O)Nc2ccc(F)cc2)cc1NC1=NC2CS(=O)(=O)CC2S1 (stereo not drawn) | -0.4 | -0.2 | -1.5 | -3.5 | -7.5 | 4.9
CSc1ncc(CN2CCN(CC=C(C)C)C(CCO)C2)cn1 (stereo not drawn) | 0.4 | -0.8 | -9.7 | 12.2 | 27.4* | -13.7
Cc1ccc(NC(=O)CSc2nnc(CNC(=O)c3c(F)cccc3Cl)o2)cc1 | -0.1 | 25.9* | -4.1 | -6.5 | 9.4 | -4.7
CCCN1C(=O)/C(=C/c2c(N3CCNC(=O)C3CC(=O)OCC)nc3c(C)cccn3c2=O)SC1=S (stereo not drawn) | 10.3 | 9.8 | 13.0 | -4.9 | 39.0* | -17.1
Cc1cccc(Cn2c(N3CCN(C)CC3)nc3c2c(=O)[nH]c(=O)n3C)c1 | 9.1 | -2.3 | -2.5 | 17.9 | -3.8 | 7.3
CCC(c1nnnn1Cc1ccccc1)N1CCN(c2ccc(OC)cc2)CC1 (stereo not drawn) | 0.5 | -8.7 | -9.8 | 6.3 | -0.3 | -2.1
COc1cc(C)ccc1OCc1cc(C(=O)NC(c2ccccn2)C(F)(F)F)no1 (stereo not drawn) | -0.2 | 35.2* | -1.1 | -11.7 | -10.4 | 7.5
CC(C)Oc1ccc(CNC(=O)CC(c2ccccc2)c2cc(Cl)ccc2O)cc1 (stereo not drawn) | 1.4 | -11.3 | -6.0 | 8.9 | 6.9 | 0.1
Cn1c(-c2ccc3c(c2)OCO3)cnc1NCc1cccc(Cl)c1 | 0.7 | 0.1 | -4.5 | 9.1 | 73.7* | -21.2
O=C(Nc1cccc(N2C(=O)C3CCCCC3C2=O)c1)c1ccccc1 (stereo not drawn) | 3.6 | -1.8 | -1.1 | 2.2 | 4.0 | -2.3
Cn1c(=O)c2c(nc(Oc3ccccc3Br)n2C)n(C)c1=O | 0.9 | -9.1 | -0.7 | 3.4 | -17.5 | 7.5
COC(=O)C1C/C(=N/NS(=O)(=O)c2ccc(C)cc2)CS1 (stereo not drawn) | 0.0 | 1.5 | -3.5 | -1.1 | -10.3 | 5.9
Cc1nc2ccc(NS(=O)(=O)c3ccc4c(c3)OCCO4)cc2s1 | 7.2 | 22.8 | 2.8 | -0.7 | 31.2* | -5.9
Cc1ccc(-c2csc3ncnc(NCCC(=O)O)c23)cc1C | 0.1 | -7.0 | -3.1 | 0.0 | -4.6 | 1.3
Cc1ccccc1-n1nnnc1SCC(=O)Nc1ccc(N2CCN(C)CC2)cc1 | 0.2 | -9.2 | -14.0 | -9.5 | 6.9 | -17.4
NCCCCCc1nnc(SCc2ccc(Cl)cc2Cl)o1 | 0.6 | 16.1 | -5.3 | 12.6 | 32.8* | -13.6
CCOc1ccc(/C=N/NC(=O)c2nnn(-c3nonc3N)c2-c2cccs2)cc1 | 33.9* | 0.1 | 44.4* | 14.8 | 27.4 | -2.0
FC(F)Sc1ccc(NC(=S)NCC2CCCCC2)cc1 | 13.0 | 16.9 | 1.2 | 5.5 | 30.8* | -16.3
Cc1ccc(S(=O)(=O)N(C)C[C@H]2OCCCC[C@H](C)Oc3ccc(NC(=O)Nc4cccc5ccccc45)cc3C(=O)N([C@@H](C)CO)C[C@H]2C)cc1 | 0.2 | -3.7 | -3.1 | -8.3 | 10.3 | -12.4
O=C(c1cccs1)N1CCN(C23CC4CC(CC(C4)C2)C3)CC1 | 2.0 | -3.1 | -5.9 | 9.7 | 72.0* | -23.1
O=C(c1ccccc1Cl)N1CCNCC1 | 1.1 | 18.3 | -4.2 | -8.4 | 20.4 | -8.0
CN(C)S(=O)(=O)c1ccc(C(=O)Nc2ccc(CN3CCCC3)cc2)cc1 | -0.3 | -8.1 | -5.4 | 15.4 | 40.7* | -18.0
CCn1c(C)c(C(C)=O)c(N2CCCCC2)nc1=S | -0.6 | 5.4 | -5.3 | 10.4 | -4.6 | 3.0
O=C(c1ccc(S(=O)(=O)c2cccc(Cl)c2)c([N+](=O)[O-])c1)N1CCN(c2ccccn2)CC1 | 16.1* | 26.2* | 0.0 | -10.0 | 58.5* | -19.4
Nc1cc2c(cc1Br)-c1ccccc1C2=NO | 0.4 | 19.6 | 0.2 | -25.2 | -4.0 | 3.2
COc1ccccc1C(=O)NC1CC2CCCC(C1)N2Cc1ccccc1 (stereo not drawn) | 0.1 | -6.6 | -9.0 | 12.2 | 39.0* | -24.1
CCCCCCCNC(=O)C1(CC2CC(c3ccc(Cl)cc3)=NO2)CCN(C(=O)OC(C)(C)C)CC1 (stereo not drawn) | 1.1 | -5.8 | -6.7 | 2.2 | 2.8 | -5.1
O=C(Nc1cccc2ccccc12)N1CCc2ccccc2C1 | -0.5 | 20.1 | 1.0 | -7.5 | -1.1 | 4.1
